Laboratory results as given in PubChem BioAssay (NCI).
About 83,000 compounds went through this panel and 20% of them were active in at least one assay; those are over-represented in the sample as a whole.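 Activity criterion: percent growth below 10, measured after cells in 96-well plates were exposed to a single compound concentration for 48 hours.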 Active and inactive are the calls of the source.

What was measured:
Experiment in all cases: NCI-60 one-dose screen, 48 h (100 = growth as untreated, 0 = no growth, -100 = all killed)
Settings in all cases: 10 µM unless noted
[1] = test system: DU-145 prostate
[2] = test system: K-562 leukemia
[3] = test system: MALME-3M melanoma
[4] = test system: MDA-MB-231 breast
[5] = test system: RXF 393 renal
[6] = test system: SF-268 CNS
[7] = test system: SF-295 CNS
[8] = test system: SF-539 CNS
[9] = test system: UACC-257 melanoma
[10] = test system: M14 melanoma
[11] = test system: HCT-15 colon
[12] = test system: HT29 colon
[13] = test system: SNB-75 CNS
[14] = test system: SNB-19 CNS
[15] = test system: U251 CNS
[16] = test system: PC-3 prostate
[17] = test system: SK-MEL-5 melanoma
[18] = test system: UACC-62 melanoma
[19] = test system: LOX IMVI melanoma
[20] = test system: SK-MEL-28 melanoma

Measured: growth

CC(C)NC(=O)N1C(=O)CCC1NNC(=O)c1ccc([N+](=O)[O-])cc1 (stereo not given)
inactive: [1] 103% | [2] 98.6% | [3] 101% | [4] 108% | [5] 123% | [6] 100% | [7] 105% | [8] 97.7% | [9] 111% | [10] 100% | [11] 107% | [12] 106% | [13] 102% | [14] 107% | [15] 109% | [16] 107% | [17] 105% | [18] 98.1% | [19] 93.9% | [20] 98.4%

CCCCN(CCCC)CCc1c(C)cc(C)c(CCN(CCCC)CCCC)c1O
active: [3] -15.9% | [9] 7.47% | [17] 0.474% | [18] 3.34%
inactive: [1] 52.9% | [2] 21.2% | [4] 48.3% | [5] 40.1% | [6] 49.5% | [7] 31.3% | [8] 67.6% | [10] 38.8% | [11] 36.7% | [12] 11.9% | [13] 82.8% | [14] 22.8% | [15] 24.6% | [16] 14.1% | [19] 28.2% | [20] 23.2%

C=C1C(=O)O[C@H]2[C@H]1CC/C(COC(=O)NCCc1c[nH]c3ccc(Cl)cc13)=C\CC[C@@]1(C)O[C@@H]21
active: [1] -87.8% | [2] -13.2% | [3] -84.4% | [4] -70.5% | [5] -93.6% | [6] -71% | [8] -63.8% | [9] -11.6% | [10] -54.8% | [11] -66.6% | [12] -73.6% | [13] -54.6% | [15] -41.4% | [16] 1.04% | [17] -15.2% | [18] -51.7% | [19] -82.4%
inactive: [7] 75.4% | [14] 32.4%

CC1(C)CC[C@]2(C(=O)NCC#CCN3CCOCC3)CC[C@]3(C)C(=CC[C@@H]4[C@@]5(C)Cc6c([nH]c7ccccc67)C(C)(C)[C@@H]5CC[C@]43C)[C@@H]2C1
inactive: [1] 103% | [2] 65.3% | [3] 95% | [4] 91.4% | [5] 98.6% | [6] 87.7% | [7] 79.7% | [8] 107% | [9] 47.5% | [10] 80.7% | [11] 93.5% | [12] 83.5% | [13] 98.2% | [14] 93.1% | [15] 87.9% | [16] 58.6% | [17] 88.8% | [18] 49.3% | [19] 94.6% | [20] 67.7%

CSc1nc(O)c(-c2ccccc2)c(=O)[nH]1
inactive: [1] 107% | [2] 98% | [3] 101% | [4] 98.5% | [5] 116% | [6] 103% | [7] 101% | [8] 100% | [9] 101% | [10] 101% | [11] 102% | [12] 99.9% | [13] 97.1% | [14] 100% | [15] 101% | [16] 96.9% | [17] 101% | [18] 93.1% | [19] 101% | [20] 101%

Cc1nccc2c3ccc(OCc4cn(-c5ccc(Cl)cc5)nn4)cc3n(CCCc3ccccc3)c12
active: [3] -7.83% | [5] -2.27% | [6] -5.93% | [7] 8.27% | [8] -16.5% | [9] -34.6% | [10] -73.2% | [13] -45.1% | [18] -62% | [19] 0.291% | [20] -34.3%
inactive: [1] 27.6% | [2] 11.1% | [4] 27.4% | [11] 45.7% | [12] 11.1% | [14] 63% | [15] 25.3% | [16] 16.3% | [17] 68.3%

C=C1C(=O)O[C@H]2[C@H]1CC/C(COC(=O)CCCCCC(=O)OC/C1=C/CC[C@@]3(C)O[C@H]3[C@H]3OC(=O)C(=C)[C@@H]3CC1)=C\CC[C@@]1(C)O[C@@H]21
inactive: [1] 22.4% | [6] 43.6% | [7] 84.7% | [9] 48.2% | [13] 46.5% | [14] 62.4% | [15] 47.8% | [16] 29.8% | [17] 26.3% | [20] 18.5%
active: [2] 6.4% | [3] -11.1% | [4] -28.2% | [5] -77.3% | [8] 3.99% | [10] -0.138% | [11] 0.552% | [12] 3.42% | [18] 8.53% | [19] -53.5%

Nc1c(Cl)cc([N+](=O)[O-])cc1Br
inactive: [1] 105% | [2] 99.1% | [3] 107% | [4] 101% | [5] 98.2% | [6] 97.1% | [7] 74% | [8] 114% | [9] 91.3% | [10] 114% | [11] 103% | [12] 103% | [13] 108% | [14] 116% | [15] 101% | [16] 96.1% | [17] 98.9% | [18] 102% | [19] 104%

O=S(=O)(NCCCNc1nccc(-c2c(-c3cccc(O)c3)nc3occn23)n1)c1ccc(F)cc1
inactive: [1] 85.8% | [2] 68.7% | [3] 17.9% | [4] 62.7% | [5] 68% | [6] 84.5% | [7] 101% | [8] 101% | [9] 19.7% | [10] 27.5% | [11] 90.2% | [12] 36.3% | [13] 104% | [14] 113% | [15] 95.3% | [16] 81.4% | [17] 35.7% | [19] 44.4% | [20] 33.7%
active: [18] -1.99%

CC[C@H](CC[C@@H](C)[C@H]1CC[C@H]2[C@@H]3CC=C4C[C@@H](OCCc5nn[nH]n5)CC[C@]4(C)[C@H]3CC[C@]12C)C(C)C
inactive: [1] 101% | [2] 92.4% | [3] 108% | [4] 117% | [5] 129% | [6] 100% | [7] 98.1% | [8] 103% | [9] 103% | [10] 108% | [11] 102% | [12] 94.8% | [13] 107% | [14] 110% | [15] 105% | [16] 112% | [17] 111% | [18] 118% | [19] 99.9% | [20] 110%

C=C1C(=O)O[C@H]2[C@H]1CC/C(COC(=O)/C=C/c1c[nH]c3ccccc13)=C\CC[C@@]1(C)O[C@@H]21
inactive: [7] 21.8%
active: [1] -73.5% | [2] -3.41% | [3] -83.5% | [4] -78.4% | [5] -94.3% | [6] -72.8% | [8] -95.5% | [9] -90.4% | [10] -76.9% | [11] -64.6% | [12] -83.6% | [13] -53.7% | [14] -68.8% | [15] -98.1% | [16] -73.4% | [17] -98.4% | [18] -71.9% | [19] -97.3%

[2H]C1([2H])NC([2H])([2H])C([2H])([2H])N(c2ccc(Nc3ncc4cc(C(=O)N(C)C)n(C5CCCC5)c4n3)nc2)C1([2H])[2H]
inactive: [1] 99.7% | [2] 64.6% | [3] 58.4% | [4] 64.9% | [5] 82.4% | [6] 77.4% | [7] 72.7% | [8] 86.5% | [9] 61.1% | [10] 75.2% | [11] 85% | [12] 34% | [13] 65.5% | [14] 64.3% | [15] 61.4% | [16] 62.3% | [17] 78.3% | [18] 78.7% | [19] 49.2%

Fc1cc(C2=NNC(c3ccc[nH]3)C2)ccc1-n1ccc(C(F)(F)F)n1 (stereo not given)
inactive: [1] 82.8% | [2] 62.2% | [3] 93.7% | [4] 62.7% | [5] 105% | [6] 67.3% | [7] 71.3% | [8] 88.1% | [9] 98.5% | [10] 96.4% | [11] 94.1% | [12] 92.9% | [13] 87.7% | [14] 91.2% | [15] 77.6% | [16] 72.3% | [17] 98% | [18] 81.3% | [19] 94.2% | [20] 104%

CN1CCN(CC#CCNC(=O)[C@]23CCC(C)(C)C[C@H]2C2=CC[C@@H]4[C@@]5(C)Cc6c([nH]c7ccccc67)C(C)(C)[C@@H]5CC[C@@]4(C)[C@]2(C)CC3)CC1
active: [2] 1.31% | [12] 7.18%
inactive: [1] 61.9% | [3] 26.6% | [4] 74.1% | [5] 66.5% | [6] 70% | [7] 108% | [8] 82.6% | [9] 82.2% | [10] 51.5% | [11] 39.2% | [13] 92.7% | [14] 79.3% | [15] 42.7% | [16] 56.7% | [17] 75.1% | [18] 95.7% | [19] 66.7% | [20] 79%

O=C(Nc1cccc(Cl)c1)c1cc(Cl)ccc1O
inactive: [1] 24.1% | [2] 15.5% | [6] 18% | [8] 19.4% | [11] 12% | [12] 15.5% | [14] 15.9% | [15] 15.7%
active: [3] -17.8% | [4] 1.35% | [5] -12.3% | [7] -60.3% | [9] -4.11% | [10] 8.3% | [13] -26.8% | [16] -4.48% | [17] -54.4% | [18] 0.352% | [19] -32.5%
